p53null 32C kill – kills p53 null cells at the permissive temperature; H1299-neo p53 null cells, ATP luminescence, 24 h, 32C; Potency, µM (series often up to 46.1 µM), for inactives: at the highest dose activity change, negative = cytotoxicity, hits mostly cytotoxic; 0.62% of 55,000 active; AID 903;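 further: potency means the concentration at half of the fitted maximal effect; 0% = DMSO only and -100% = full killing by 100 µM tamoxifen; nearly all actives have a fitted effect of over 55% in size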
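ATP-content luminescence in p53-null H1299-neo cells after 24 h compound exposure (up to 46 uM) at 32C permissive temperature; 0% and 100% killing set by DMSO and 100 uM tamoxifen; Hill-equation AC50.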
p53null 39C tox – selectivity test: cytotoxicity in p53 null cells, nonpermissive temperature. Potency, µM (doses to about 46.1 µM), inactives show at the highest dose activity, negative = cell killing, usual class: cytotoxic. AID 904. H1299 p53-null (neo) cells, 39C, ATPlite viability, 24 h. 0.97% of 55,000 active;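 further: potency means the concentration at half of the fitted maximal effect; 0% = DMSO only and -100% = full killing by 100 µM tamoxifen; nearly all actives have a fitted effect of over 50% in size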
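Concentration-response (up to 46 uM) was run for 24 h at the nonpermissive 39C on H1299-p53A138V or H1299-neo cells. ATP content was measured with ATPlite luminescence. AC50 values were Hill-modeled after normalizing between DMSO and 100 uM tamoxifen killing.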
PMP22 txn – PMP22 gene transcription modulation; Potency, µM (highest dose often 57.5 µM), without a hit: top-dose activity change, negative = inhibition, actives largely listed as inhibitors; S16 Pmp22-F2sN Schwann cells, FLuc/NLuc coincidence luminescence, 24 h; 2% of 43,000 active; active means clear falling dose curves in both reporters; inconclusive means both reporters move, but less clearly or upward; inactive means either reporter flat; the % is the NLuc reporter signal; further: potency means the concentration at half of the fitted maximal effect; on the % scale 0 is the no-effect control and ±100 the full control effect
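Luminescent read-out of sequential FLuc and NLuc signals from a reporter embedded in the Pmp22 3' UTR of S16 Schwann cells, taken after 24 h compound exposure at 37C; compounds reducing both signals score as inhibitors of expression.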
S16 F2sN tox – cytotoxicity in S16 Pmp22-F2sN Schwann cells | S16 Pmp22-F2sN Schwann cells viability, CellTiter-Glo, 24 h | Potency, µM (titrated, usually from 57.5 µM), for the others: at the top dose activity change, negative = cytotoxicity, actives largely listed as cytotoxic | 0.48% of 43,000 active; further: potency means the concentration at half of the fitted maximal effect; on the % scale 0 is the no-effect control and ±100 the full control effect; nearly all actives have a fitted effect of over 65% in size
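CellTiter-Glo counter-screen, qHTS, 1536-well. Cells: S16(c9) Pmp22-F2sN, 500-1,000/well in DMEM + 10% FBS. Cpd 23 nL pin transfer, 24 h, 37C/5% CO2. Read: luminescence, CCD imager.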
mTORC1 inh – mTORC1 pathway inhibition measured by phospho-rpS6. AID 493208. 0.78% of 44,000 active. Tsc2-/- p53-/- MEF, phospho-rpS6 immunofluorescence/PI, 24 h. Potency, µM (titrated, usually from 38.3 µM), inactives show at the highest dose activity change, negative = inhibition, usual class: inhibitors;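 further: potency means the concentration at half of the fitted maximal effect; plate controls were DMSO for no effect and rapamycin for full effect; nearly all actives have a fitted effect of over 50% in size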
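Immunofluorescence of rpS6 phosphorylation in Tsc2-/-, p53-/- MEFs after 24 h compound exposure, normalized to propidium iodide signal. Activity is expressed as % positive cells, thresholded with 7.5 nM rapamycin.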
NLuc sat counter – inhibits NanoLuc at saturating substrate, PMP22 counter-screen; shares compounds with PMP22 txn; Secreted NLuc enzyme (filtered S16 cell medium), Nano-Glo luminescence; Potency, µM (titrated, usually from 57.5 µM), for the others: top-dose activity change, negative = inhibition, usual class: inhibitors; 4% of 690 active; further: potency means the concentration at half of the fitted maximal effect; on the % scale 0 is the no-effect control and ±100 the full control effect
NLuc Km counter – inhibits NanoLuc under Km conditions, PMP22 counter-screen. shares compounds with PMP22 txn. secreted NLuc enzyme, coelenterazine luminescence, Km conditions. Potency, µM (titrated, usually from 57.5 µM), inactives show at the highest dose activity change, negative = inhibition, actives largely listed as inhibitors. 5% of 690 active; further: potency means the concentration at half of the fitted maximal effect; on the % scale 0 is the no-effect control and ±100 the full control effect
FLuc counter – inhibits firefly luciferase, PMP22 counter-screen; shares compounds with PMP22 txn; purified P. pyralis FLuc, luminescence, 10 min; Potency, µM (highest dose often 57.5 µM), inactives show at the highest dose activity, negative = inhibition, hits mostly inhibitors; 690 tested, under 10 active; AID 1508640; further: % of control where 0% means no effect
Target sequence (P08659 whole entry, looked up): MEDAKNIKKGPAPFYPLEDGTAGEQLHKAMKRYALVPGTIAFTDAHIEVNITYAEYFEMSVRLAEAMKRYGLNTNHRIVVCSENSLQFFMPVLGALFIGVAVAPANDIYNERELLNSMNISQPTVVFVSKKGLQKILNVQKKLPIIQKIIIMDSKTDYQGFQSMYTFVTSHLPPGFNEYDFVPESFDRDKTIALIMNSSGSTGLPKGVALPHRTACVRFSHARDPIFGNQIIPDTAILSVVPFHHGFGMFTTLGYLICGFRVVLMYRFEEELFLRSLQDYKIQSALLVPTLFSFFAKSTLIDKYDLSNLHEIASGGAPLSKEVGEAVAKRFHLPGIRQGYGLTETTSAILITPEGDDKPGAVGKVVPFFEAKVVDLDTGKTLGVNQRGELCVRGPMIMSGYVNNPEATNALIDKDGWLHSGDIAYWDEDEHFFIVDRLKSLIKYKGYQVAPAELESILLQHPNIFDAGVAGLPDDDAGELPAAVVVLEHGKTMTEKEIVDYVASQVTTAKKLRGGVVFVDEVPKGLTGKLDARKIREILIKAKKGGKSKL
S16 F2sN tox cnf – confirmation of cytotoxicity in S16 Pmp22-F2sN Schwann cells (luciferase reporters placed in the Pmp22 gene); 7% of 690 active; S16 Schwann cells viability, CellTiter-Glo ATP luminescence, 24 h; AID 1508641; shares compounds with PMP22 txn; Potency, µM (top dose mostly 57.5 µM), for inactives: top-dose activity change, negative = viability loss, actives largely listed as cytotoxic; further: potency means the concentration at half of the fitted maximal effect; on the % scale 0 is the no-effect control and ±100 the full control effect
PMP22 txn conf – confirmation of modulators of PMP22 gene transcription in S16 cells | 22% of 690 active | Potency, µM (series often up to 57.5 µM), without a hit: at the highest dose activity change, negative = inhibition, usual class: inhibitors | shares compounds with PMP22 txn | AID 1508646 | S16 Schwann cells Pmp22-F2sN, dual luciferase, 24 h; active means clear falling dose curves in both reporters; inconclusive means both reporters move, but less clearly or upward; inactive means either reporter flat; the % is the FLuc reporter signal; further: potency means the concentration at half of the fitted maximal effect
The depositor's hits bear a star; u = inconclusive; x = not tested or not shown. A selection: hits, their analogues and other compounds. The true share with any hit is near 3.2%. Unless noted, the call rests on the fitted dose curve; in most records, active means well fitted curve in the direction sought with a large enough effect; inconclusive means small, poorly fitted or top-dose-only effect, or another doubt; inactive means no such curve, though single readings can be large; an effect the other way counts as inactive or inconclusive.

SMILES	p53null 32C kill	p53null 39C tox	PMP22 txn	S16 F2sN tox	mTORC1 inh	NLuc sat counter	NLuc Km counter	FLuc counter	S16 F2sN tox cnf	PMP22 txn conf
CCCCn1cc2c(c1-c1ccccc1Br)c(=O)n(C)c(=O)n2C	0%	-14%	15µM*	4%	-4%	u	-15%	-1%	0%	-41%
CC(CNC(=O)CCn1c(=O)c2cccn2c2ccc(F)cc21)c1ccccc1 (stereo unspecified)	12%	66%	u	-1%	-5%	x	x	x	x	x
COC(=O)c1ccccc1NC(=O)Cn1cnc2sc(C)c(S(=O)(=O)N3CCC(C)CC3)c2c1=O	-4%	22%	-17%	-8%	1%	x	x	x	x	x
COc1ccc(-c2cc(C(F)(F)F)nc(NCCc3ccccc3)n2)cc1	-7%	-22%	-63%	u	0%	x	x	x	x	x
CC(CNC(=O)CCCn1c(=O)c2cccn2c2ccc(F)cc21)c1ccccc1 (stereo unspecified)	9%	5%	19µM*	-14%	5%	u	-7%	5%	-1%	u
Cc1cccc(CNC(=O)CN2C(=O)C3CCCCN3c3ccc(C(=O)N4CCCC4)cc32)c1 (stereo unspecified)	1%	u	-8%	7%	2%	x	x	x	x	x
Cc1c(Cl)cccc1NC(=O)CSc1ncc2c(n1)-c1ccccc1N(C)S2(=O)=O	-23%	-18%	17µM*	5%	3%	u	u	2%	6%	-44%
CCOC(=O)c1c(NC(=O)CSc2cn(CCNC(=O)c3ccccc3F)c3ccccc23)sc2c1CCC2	x	x	-37%	1%	-11%	x	x	x	x	x
Cc1ccc(C)n1-c1nnc(N2CCCC(C(=O)NCc3ccccc3)C2)s1 (stereo unspecified)	-5%	0%	u	-7%	-12%	x	x	x	x	x
O=C(c1ccc(Nc2nc3ccccc3n3nnnc23)cc1)N1CCN(c2cccc(C(F)(F)F)c2)CC1	-4%	-16%	u	u	7%	x	x	x	x	x
COc1ccc(OC)c(NC(=O)c2c(NCc3sccc3C)sc3c2CCCCC3)c1	12%	4%	11µM*	-10%	-14%	u	14µM*	-11%	u	-24%
CCCn1ccc2c(OCC(=O)Nc3ccccc3C(=O)OCC)cccc2c1=O	-9%	-4%	14µM*	-1%	-9%	-6%	3%	-10%	2%	u
O=C(Cn1cc(C(=O)c2ccco2)c2ccccc21)Nc1ccccc1C(F)(F)F	-27%	-24%	12µM*	-13%	-19%	-4%	3%	5%	16%	3%
COc1ccc(C(=O)Nc2ccc3nc(SCC(=O)N4CCc5ccccc54)sc3c2)cc1	-25%	5%	-26%	21%	0%	x	x	x	x	x
Cc1ccc(-n2c(=O)c3ccc(C(=O)NCc4ccccc4Cl)cc3n(CC(=O)Nc3ccc(C)cc3C)c2=O)cc1	1%	-5%	15µM*	11%	-8%	-6%	4%	6%	u	8.5µM*

From PubChem BioAssay
